Laboratory results as given in PubChem BioAssay (EPA / NIEHS).
Records with an inconclusive call do not appear. Active and inactive are the calls of the source. The calls were made as follows, unless noted: active = hit-call score of the fitted dose curve at least 0.9, where 1 is the maximum; inactive = score below 0.9.

How the values were obtained:
[1] = biological target: Paired box protein Pax-6 (Homo sapiens) (UniProt P26367); test: ATG_Pax6_CIS: Attagene CIS-FACTORIAL HepG2 Assay for human Paired Box 6 (PAX6) (AID 2282956); details: HepG2 CIS-FACTORIAL PAX6 reporter transcription, RNA readout; actives raise or lower the signal
Outline: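 HepG2 cells transiently transfected with cis-promoter-driven multiplexed reporter units sensing endogenous transcription factor activity; 24 h chemical exposure. Reporter mRNA quantified by RT-PCR, 6-FAM labelling, HpaI digestion and capillary electrophoresis; bidirectional fit versus DMSO baseline.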

[2] = ATG_PXRE_CIS: Attagene CIS-FACTORIAL HepG2 Assay for human Pregnane X Receptor Element (PXRE) (AID 2282957); details: HepG2 Attagene CIS-FACTORIAL PXRE reporter, mRNA; actives raise or lower the signal
Outline: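 Transfect HepG2 with MRTUs (cis promoter elements); dose chemical, incubate 24 h; isolate RNA, RT with oligo(dT), PCR, 6-FAM label, HpaI cut, CE. Gain/loss fit vs DMSO.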

[3] = ATG_PPRE_CIS: Attagene CIS-FACTORIAL HepG2 Assay for human Peroxisome Proliferator-activated Response Element (PPRE) (AID 2282958); details: HepG2 PPRE cis-element reporter, Attagene transcription factor profiling; actives raise or lower the signal
Outline: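 Transcript-level reporter induction in transfected HepG2 cells after 24 h chemical exposure, quantified by fluorescence from RT-PCR products separated by capillary electrophoresis.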

[4] = ATG_RORE_CIS: Attagene CIS-FACTORIAL HepG2 Assay for human RAR-related Orphan Receptor Element (RORE) (AID 2282959); details: HepG2 Attagene cis-factorial RORE reporter, mRNA; actives raise or lower the signal
Outline: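 Multiplexed reporter assay measuring mRNA induction from a cis promoter element in transiently transfected HepG2 cells after 24 h treatment. Detection via RT-PCR and capillary electrophoresis fluorescence; DMSO serves as baseline.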

[5] = ATG_Sox_CIS: Attagene CIS-FACTORIAL HepG2 Assay for human SRY-box transcription factor (SOX) (AID 2282960); details: HepG2 Attagene cis-factorial SOX reporter, mRNA; actives raise or lower the signal
Outline: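 Cells were transfected with reporter constructs under cis-regulatory promoters, then exposed to chemicals for 24 h. Reporter transcripts were quantified by fluorescence after RT-PCR and capillary electrophoresis; activity was fitted in both directions against DMSO.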

[6] = biological target: Transcription factor Sp1 (Homo sapiens) (UniProt P08047); test: ATG_Sp1_CIS: Attagene CIS-FACTORIAL HepG2 Assay for human Specificity Protein 1 (Sp1) (AID 2282961); details: HepG2 Sp1 cis-reporter transcription, actives raise or lower the signal
Outline: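 Measures mRNA induction of an Sp1-linked reporter in HepG2 cells 24 h post-dosing. Multiplexed reporters read by RT-PCR and capillary electrophoresis; DMSO serves as negative control and baseline.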

[7] = ATG_SREBP_CIS: Attagene CIS-FACTORIAL HepG2 Assay for human Sterol Regulatory Element Binding (SREBP) (AID 2282962); details: HepG2 Attagene cis-factorial SREBP reporter, mRNA; actives raise or lower the signal
Outline: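 HepG2 cells transiently transfected with multiplexed cis-promoter reporter units sensing endogenous transcription factors; reporter mRNA measured 24 h after dosing by RT-PCR, 6-FAM labeling, HpaI digestion and capillary electrophoresis. Bidirectional fit versus DMSO.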

[8] = biological target: Signal transducer and activator of transcription 3 (Homo sapiens) (UniProt P40763); test: ATG_STAT3_CIS: Attagene CIS-FACTORIAL HepG2 Assay for human Signal Transducer and Activator of Transcription 3 (STAT3) (AID 2282963); details: HepG2, Attagene cis-factorial STAT3 reporter transcription; actives raise or lower the signal
Outline: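 After a 24 h compound incubation, total RNA from MRTU-transfected HepG2 cells was converted to cDNA and reporter sequences PCR-amplified, labelled and profiled by capillary electrophoresis. Gain and loss of signal were referenced to DMSO.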

[9] = ATG_TA_CIS: Attagene CIS-FACTORIAL HepG2 Assay for human TA Basal Promoter (AID 2282964); details: HepG2 Attagene CIS-factorial TA basal promoter reporter; actives raise or lower the signal
Outline: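 Transfected HepG2, 24 h compound exposure; RNA → RT-PCR → FAM primer extension → HpaI cut → CE fluorescence. Gain/loss-of-signal fitted against DMSO negative control. Background-control readout.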

[10] = ATG_TCF_b_cat_CIS: Attagene CIS-FACTORIAL HepG2 Assay for human T-Cell-Factor with beta-catenin (TCF/b-cat) (AID 2282965); details: HepG2 TCF/beta-catenin cis-reporter transcription, actives raise or lower the signal
Outline: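 Endogenous transcription factor activity is captured through cis-promoter reporter constructs transiently introduced into human HepG2 liver cells. Induced reporter mRNA is measured after 24 h and fitted bidirectionally relative to DMSO.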

[11] = ATG_TAL_CIS: Attagene CIS-FACTORIAL HepG2 Assay for human TAL Basal Promoter (AID 2282966); details: HepG2 Attagene cis-factorial TAL promoter reporter; actives raise or lower the signal;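 also: background control endpoint measuring basal TAL promoter reporter mRNA not a specific factor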
Outline: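 Fluorescence of labelled reporter cDNA fragments, resolved by capillary electrophoresis, gave the readout. Human HepG2 liver cells carried transiently transfected cis-element reporter units and were treated for 24 hours; activity was fitted bidirectionally against DMSO.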

[12] = ATG_TGFb_CIS: Attagene CIS-FACTORIAL HepG2 Assay for human Transforming Growth Factor (TGF) (AID 2282967); details: HepG2 Attagene CIS TGFb reporter, mRNA transcription; actives raise or lower the signal
Outline: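 Readout: fluorescently labeled reporter cDNA fragments resolved by capillary electrophoresis after RT-PCR. Transfected HepG2 cells dosed for 24 h; endogenous TF activity at TGFB1-linked cis element; gain or loss fitted relative to DMSO.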

[13] = biological target: Nuclear receptor subfamily 1 group I member 3 (Homo sapiens) (UniProt Q14994); test: ATG_CAR_TRANS: Attagene TRANS-FACTORIAL HepG2 Assay for human Constitutive Androstane Receptor (CAR) (AID 2282969; active = hit-call score of the fitted dose curve at least 0.9, where 1 is the maximum;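 also: activators raise reporter mRNA above DMSO so AC50 marks induction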); details: HepG2 Attagene TRANS-FACTORIAL CAR reporter
Outline: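 Readout is reporter mRNA induction, quantified by fluorescent primer extension and capillary electrophoresis after RT-PCR. Cells were HepG2 transiently carrying chimeric NR-Gal4 constructs with GAL4-UAS reporters, treated for 24 h; activity scored upward from DMSO.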

[14] = biological target: X-box-binding protein 1 (Homo sapiens) (UniProt P17861); test: ATG_Xbp1_CIS: Attagene CIS-FACTORIAL HepG2 Assay for human X-box Binding Protein 1 (XBP1) (AID 2282972); details: HepG2 XBP1 cis-element reporter, Attagene multiplex; actives raise or lower the signal
Outline: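 HepG2 cells transiently transfected with multiple cis-element reporter units report endogenous TF activity; 24 h exposure, then reporter mRNA measured by RT-PCR, 6-FAM labelling, HpaI digestion and capillary electrophoresis. Bidirectional fitting versus DMSO.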

[15] = ATG_VDRE_CIS: Attagene CIS-FACTORIAL HepG2 Assay for human Vitamin D Receptor Element (VDRE) (AID 2282968); details: HepG2 VDRE cis-reporter transcription, actives raise or lower the signal
Outline: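 In transiently transfected HepG2 liver cells, gain or loss of reporter mRNA after 24 h exposure is scored relative to DMSO, using fluorescence detection by capillary electrophoresis of RT-PCR products.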

[16] = biological target: Estrogen receptor (Homo sapiens) (UniProt P03372); test: ATG_ERa_TRANS: Attagene TRANS-FACTORIAL HepG2 Assay for human Estrogen Receptor alpha (ERa) (AID 2282970; active = hit-call score of the fitted dose curve at least 0.9, where 1 is the maximum); details: HepG2 Attagene TRANS ERa GAL4 reporter, mRNA
Outline: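 Human liver HepG2, transient transfection of multiple GAL4-UAS reporter units; TRANS format (exogenous NR-Gal4 chimera). 24 h dosing. Readout: reporter mRNA, RT-PCR, 6-FAM primer extension, HpaI digest, capillary electrophoresis. Positive direction vs DMSO.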

[17] = ATG_M_19_TRANS: Attagene TRANS-FACTORIAL HepG2 Assay for M19 Transcription Factor (Internal Marker) (AID 2282974; active = hit-call score of the fitted dose curve at least 0.9, where 1 is the maximum); details: HepG2 Attagene TRANS-FACTORIAL M19 internal marker reporter
Outline: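 After transfection of HepG2 with GAL4-UAS-driven reporter constructs, cells are dosed for 24 h. Total RNA is reverse-transcribed, reporter sequences PCR-amplified and labelled, then HpaI-digested and sized by capillary electrophoresis.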

[18] = ATG_GAL4_TRANS: Attagene TRANS-FACTORIAL HepG2 Assay for GAL4 (Internal Marker) (AID 2282976; active = hit-call score of the fitted dose curve at least 0.9, where 1 is the maximum); details: HepG2 Attagene TRANS GAL4 internal marker reporter
Outline: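 First, HepG2 cells were transfected with reporter units under GAL4-UAS control. Next, they were treated with chemical for 24 h. Finally, RNA was reverse-transcribed, PCR-amplified, FAM-labelled and resolved by capillary electrophoresis, with induction scored against DMSO.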

[19] = biological target: Steroid hormone receptor ERR1 (Homo sapiens) (UniProt P11474); test: ATG_ERRa_TRANS: Attagene TRANS-FACTORIAL HepG2 Assay for human Estrogen-Related Receptor alpha (ERRa) (AID 2282971; active = hit-call score of the fitted dose curve at least 0.9, where 1 is the maximum); details: HepG2 Attagene TRANS reporter, ERRa transactivation
Outline: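 Reporter transcript induction was quantified by RT-PCR and capillary electrophoresis of FAM-labelled, HpaI-cut products after 24 h treatment of HepG2 cells carrying transiently transfected GAL4-UAS reporter units and an exogenous ERRa-Gal4 fusion; activity scored as increase over DMSO.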

[20] = biological target: Estrogen-related receptor gamma (Homo sapiens) (UniProt P62508); test: ATG_ERRg_TRANS: Attagene TRANS-FACTORIAL HepG2 Assay for human Estrogen-Related Receptor gamma (ERRg) (AID 2282977; active = hit-call score of the fitted dose curve at least 0.9, where 1 is the maximum;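 also: hits increase reporter signal over DMSO so potencies reflect activators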); details: HepG2 Attagene TRANS reporter, ERRg transactivation
Outline: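 HepG2 cells transiently transfected with multiplexed GAL4-UAS reporter units and chimeric NR-Gal4 constructs were exposed to test chemicals for 24 h. Reporter mRNA was measured by RT-PCR, 6-FAM primer extension, HpaI digestion and capillary electrophoresis; gain-of-signal versus DMSO.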

Measured: AC50

Sequence of X-box-binding protein 1 (Homo sapiens) (P17861 whole entry, looked up): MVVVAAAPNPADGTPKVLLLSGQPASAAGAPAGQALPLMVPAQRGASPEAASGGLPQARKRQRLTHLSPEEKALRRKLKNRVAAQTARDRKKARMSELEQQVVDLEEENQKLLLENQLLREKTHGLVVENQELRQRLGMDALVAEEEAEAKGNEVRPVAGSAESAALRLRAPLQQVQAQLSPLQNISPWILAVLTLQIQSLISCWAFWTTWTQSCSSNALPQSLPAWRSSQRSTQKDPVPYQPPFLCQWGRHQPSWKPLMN
Sequence of Signal transducer and activator of transcription 3 (Homo sapiens) (P40763 whole entry, looked up): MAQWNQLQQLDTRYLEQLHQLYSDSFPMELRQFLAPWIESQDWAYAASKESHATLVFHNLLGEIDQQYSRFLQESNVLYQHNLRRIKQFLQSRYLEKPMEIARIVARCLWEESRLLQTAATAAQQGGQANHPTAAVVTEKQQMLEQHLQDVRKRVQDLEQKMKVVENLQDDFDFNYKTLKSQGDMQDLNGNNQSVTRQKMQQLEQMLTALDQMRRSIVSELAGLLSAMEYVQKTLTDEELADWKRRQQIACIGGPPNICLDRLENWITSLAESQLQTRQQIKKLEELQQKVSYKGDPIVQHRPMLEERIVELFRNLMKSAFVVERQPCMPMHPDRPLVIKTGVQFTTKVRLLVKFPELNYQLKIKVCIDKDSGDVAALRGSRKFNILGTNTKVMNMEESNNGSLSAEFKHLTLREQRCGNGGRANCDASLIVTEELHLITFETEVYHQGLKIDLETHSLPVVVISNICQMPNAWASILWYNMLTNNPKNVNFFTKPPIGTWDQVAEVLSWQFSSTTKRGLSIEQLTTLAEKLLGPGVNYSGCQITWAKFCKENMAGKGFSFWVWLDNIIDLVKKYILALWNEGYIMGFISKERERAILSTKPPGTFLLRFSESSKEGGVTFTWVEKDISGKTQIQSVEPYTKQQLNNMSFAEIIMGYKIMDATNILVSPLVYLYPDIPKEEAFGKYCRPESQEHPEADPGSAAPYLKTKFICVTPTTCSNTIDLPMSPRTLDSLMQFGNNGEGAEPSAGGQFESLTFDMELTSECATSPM
Sequence of Transcription factor Sp1 (Homo sapiens) (P08047 whole entry, looked up): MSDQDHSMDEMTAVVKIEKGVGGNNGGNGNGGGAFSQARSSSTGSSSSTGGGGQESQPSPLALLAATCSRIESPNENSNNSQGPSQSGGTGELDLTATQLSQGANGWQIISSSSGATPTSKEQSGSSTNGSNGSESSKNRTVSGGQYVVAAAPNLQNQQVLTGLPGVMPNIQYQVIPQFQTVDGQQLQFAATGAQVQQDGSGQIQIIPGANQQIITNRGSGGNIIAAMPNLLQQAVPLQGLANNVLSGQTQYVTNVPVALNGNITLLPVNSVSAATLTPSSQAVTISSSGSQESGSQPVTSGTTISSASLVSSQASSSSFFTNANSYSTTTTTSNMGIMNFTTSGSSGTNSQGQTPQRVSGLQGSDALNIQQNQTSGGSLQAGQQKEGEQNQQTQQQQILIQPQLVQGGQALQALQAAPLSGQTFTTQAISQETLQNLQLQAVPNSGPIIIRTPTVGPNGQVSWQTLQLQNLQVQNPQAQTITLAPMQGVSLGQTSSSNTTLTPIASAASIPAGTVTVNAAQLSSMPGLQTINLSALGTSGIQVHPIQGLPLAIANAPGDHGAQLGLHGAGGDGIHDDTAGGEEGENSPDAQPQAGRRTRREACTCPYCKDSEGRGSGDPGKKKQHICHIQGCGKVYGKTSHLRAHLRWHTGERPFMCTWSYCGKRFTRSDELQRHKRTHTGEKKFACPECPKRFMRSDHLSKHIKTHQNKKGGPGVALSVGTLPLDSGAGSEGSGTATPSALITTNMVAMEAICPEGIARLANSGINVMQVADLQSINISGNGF
Sequence of Nuclear receptor subfamily 1 group I member 3 (Homo sapiens) (Q14994 whole entry, looked up, the tested form may be a part): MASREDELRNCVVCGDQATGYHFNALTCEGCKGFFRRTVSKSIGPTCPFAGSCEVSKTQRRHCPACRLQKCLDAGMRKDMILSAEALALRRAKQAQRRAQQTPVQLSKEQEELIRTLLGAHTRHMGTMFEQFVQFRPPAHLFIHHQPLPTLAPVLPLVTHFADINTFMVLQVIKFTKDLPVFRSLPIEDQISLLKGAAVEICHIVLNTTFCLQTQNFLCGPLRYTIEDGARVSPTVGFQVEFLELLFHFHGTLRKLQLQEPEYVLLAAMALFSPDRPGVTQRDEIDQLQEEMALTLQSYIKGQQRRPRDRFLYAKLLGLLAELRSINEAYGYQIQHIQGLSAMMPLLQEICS
Sequence of Paired box protein Pax-6 (Homo sapiens) (P26367 whole entry, looked up): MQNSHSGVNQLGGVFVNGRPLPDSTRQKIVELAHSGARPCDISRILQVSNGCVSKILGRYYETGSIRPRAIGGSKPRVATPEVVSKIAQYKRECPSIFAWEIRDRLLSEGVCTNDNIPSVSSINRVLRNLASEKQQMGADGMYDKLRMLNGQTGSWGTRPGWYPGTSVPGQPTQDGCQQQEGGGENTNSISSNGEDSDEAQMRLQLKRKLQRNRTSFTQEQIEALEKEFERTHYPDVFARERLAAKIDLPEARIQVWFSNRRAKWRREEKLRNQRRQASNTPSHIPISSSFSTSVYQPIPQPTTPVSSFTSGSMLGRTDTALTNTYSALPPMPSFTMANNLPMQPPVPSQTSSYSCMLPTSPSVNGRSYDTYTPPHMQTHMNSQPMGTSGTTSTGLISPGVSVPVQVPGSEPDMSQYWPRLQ
Sequence of Estrogen-related receptor gamma (Homo sapiens) (P62508 whole entry, looked up, the tested form may be a part): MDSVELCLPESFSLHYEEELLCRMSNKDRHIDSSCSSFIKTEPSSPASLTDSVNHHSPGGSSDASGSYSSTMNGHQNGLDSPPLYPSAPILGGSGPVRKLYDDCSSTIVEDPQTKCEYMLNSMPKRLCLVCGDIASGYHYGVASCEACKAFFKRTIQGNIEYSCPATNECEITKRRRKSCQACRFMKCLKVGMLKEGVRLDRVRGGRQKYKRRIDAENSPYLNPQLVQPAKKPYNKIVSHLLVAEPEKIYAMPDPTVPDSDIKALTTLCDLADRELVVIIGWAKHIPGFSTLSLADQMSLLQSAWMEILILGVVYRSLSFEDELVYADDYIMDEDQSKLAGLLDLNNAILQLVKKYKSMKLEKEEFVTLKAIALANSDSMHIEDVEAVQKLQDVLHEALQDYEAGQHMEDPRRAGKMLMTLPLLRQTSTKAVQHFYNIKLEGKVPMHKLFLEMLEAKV
Sequence of Estrogen receptor (Homo sapiens) (P03372 whole entry, looked up, the tested form may be a part): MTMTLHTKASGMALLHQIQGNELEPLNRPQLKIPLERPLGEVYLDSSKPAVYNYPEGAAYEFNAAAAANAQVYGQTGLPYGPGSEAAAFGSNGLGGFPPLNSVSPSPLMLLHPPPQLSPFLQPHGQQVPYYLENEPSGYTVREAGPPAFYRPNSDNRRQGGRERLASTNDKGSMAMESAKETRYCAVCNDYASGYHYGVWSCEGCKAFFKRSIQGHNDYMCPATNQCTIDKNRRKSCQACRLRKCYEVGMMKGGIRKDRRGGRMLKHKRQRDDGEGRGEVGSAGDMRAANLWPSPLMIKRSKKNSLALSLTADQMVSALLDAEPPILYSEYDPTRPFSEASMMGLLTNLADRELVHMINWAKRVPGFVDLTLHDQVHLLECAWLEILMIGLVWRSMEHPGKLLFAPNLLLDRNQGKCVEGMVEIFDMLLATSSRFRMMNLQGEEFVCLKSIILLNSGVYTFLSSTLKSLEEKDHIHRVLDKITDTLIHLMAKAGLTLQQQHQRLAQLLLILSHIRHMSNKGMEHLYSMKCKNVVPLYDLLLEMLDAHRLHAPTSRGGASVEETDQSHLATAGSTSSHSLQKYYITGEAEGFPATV
Sequence of Steroid hormone receptor ERR1 (Homo sapiens) (P11474 whole entry, looked up, the tested form may be a part): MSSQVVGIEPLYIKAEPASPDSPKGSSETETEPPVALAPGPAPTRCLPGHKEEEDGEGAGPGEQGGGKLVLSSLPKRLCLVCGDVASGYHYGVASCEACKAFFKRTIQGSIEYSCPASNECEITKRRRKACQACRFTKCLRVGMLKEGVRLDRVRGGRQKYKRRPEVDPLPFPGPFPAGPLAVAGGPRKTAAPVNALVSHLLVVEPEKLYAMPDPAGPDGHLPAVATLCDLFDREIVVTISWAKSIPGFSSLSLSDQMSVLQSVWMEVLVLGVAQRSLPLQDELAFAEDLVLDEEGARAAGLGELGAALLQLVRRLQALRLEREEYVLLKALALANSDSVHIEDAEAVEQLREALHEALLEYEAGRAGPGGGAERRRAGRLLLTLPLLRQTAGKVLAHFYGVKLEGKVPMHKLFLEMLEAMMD

Cc1ccc(O)cc1
not listed: [15] | [16] | [17] | [18] | [19] | [20]
inactive: all other assays above

CC[C@H](C)C(=O)O[C@H]1C[C@@H](C)C=C2C=C[C@H](C)[C@H](CC[C@@H]3C[C@@H](O)CC(=O)O3)[C@H]21
active: [2] 1.8 µM | [7] 1.36 µM | [15] 4.47 µM
not listed: [13] | [18] | [19] | [20]
inactive: all other assays above

C1=CCCC=CCCC=CCC1
active: [6] 165 µM
not listed: [16] | [17] | [18] | [19] | [20]
inactive: all other assays above

CC(C)(O)c1coc(S(=O)(=O)NC(=O)Nc2c3c(cc4c2CCC4)CCC3)c1
active: [2] 26.9 µM
not listed: [3] | [15] | [16] | [19] | [20]
inactive: all other assays above

Nc1nc2ncc(CNc3ccc(C(=O)N[C@@H](CCC(=O)O)C(=O)O)cc3)nc2c(=O)[nH]1
not listed: [16] | [19] | [20]
inactive: all other assays above

Cn1cnc([N+](=O)[O-])c1Sc1ncnc2nc[nH]c12
active: [16] 46.1 µM
not listed: [15] | [17] | [18] | [19] | [20]
inactive: all other assays above

CNCc1ccc(NC(=O)c2c[nH]c3c2C(=O)CCC3)cc1
active: [10] 24.1 µM
not listed: [2] | [16]
inactive: all other assays above

CC(C)CCO
not listed: [13] | [15] | [19] | [20]
inactive: all other assays above

CCOC(=O)c1ccc(C2CCC(NC[C@H](O)COc3ccc(O)c(NS(C)(=O)=O)c3)CC2)cc1 (stereo not given in full)
active: [1] 46.5 µM | [3] 57.5 µM | [10] 48.3 µM | [15] 48.5 µM | [14] 54.4 µM
not listed: [4] | [13] | [16] | [18]
inactive: all other assays above

CC1=CC(=O)CC(C)(C)C1
active: [2] 50 µM
not listed: [13] | [15] | [16] | [18] | [19] | [20]
inactive: all other assays above

Oc1ccc2c(c1)-c1ccccc1C2
active: [1] 33.5 µM | [3] 46.4 µM | [4] 24.7 µM | [5] 54.2 µM | [6] 11.9 µM | [9] 37.2 µM | [10] 3.93 µM | [14] 57.7 µM
inactive: [2] | [7] | [8] | [11] | [12] | [18]

Cc1[nH]cnc1C[C@H]1CCc2c(C)c3ccccc3n2C1=O
active: [1] 37.2 µM | [2] 7.57 µM | [4] 18.9 µM | [9] 29.7 µM | [10] 15.8 µM | [11] 40.8 µM | [14] 20.4 µM
inactive: [5] | [6] | [7] | [8] | [12] | [20]

CC(C)=CCC/C(C)=C/CO
not listed: [3] | [13] | [16] | [17] | [18] | [19] | [20]
inactive: all other assays above

Nc1ccc(Nc2ccccc2)cc1
active: [16] 24.5 µM
not listed: [3] | [13] | [15] | [18] | [19] | [20]
inactive: all other assays above
